From PubChem BioAssay (NCI)
About 79,000 compounds went through this panel and 15% of them were active in at least one assay; those are over-represented in the sample as a whole. Active and inactive are the calls of the source. No stated cut-off is given here; in the data, active means growth inhibition above about 70%; inactive means the rest.

Assay: NCI Yeast Anticancer Drug Screen. Data for the CLN2oe strain (AID 163);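 further: 0% = growth of vehicle-only control cultures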
Settings: S. cerevisiae CLN2oe strain, stronger effect = higher value
Experimental: Growth inhibition of yeast strains with defined genetic alterations is measured as a screen for potential anti-cancer activity. Selected strains with alterations in DNA damage repair or cell cycle control were exposed to compounds and growth inhibition was measured relative to vehicle treated controls. The strain used in this assay is CLN2oe

With `COc1ccc(/C(=N/O)c2ccccc2C2=Nc3ccccc3C(NCc3ccccc3)O2)cc1C` (stereo not given) the growth inhibition (at 1.2 µM) was -2% (inactive), the growth inhibition (at 3.7 µM) was 2% (inactive) and the growth inhibition (at 11.0 µM) was 1% (inactive). For the same compound, the growth inhibition (at 33.0 µM) was 4% (inactive) and the growth inhibition (at 100.0 µM) was 94% (active).
With `Cc1ccnc(NS(=O)(=O)c2ccc(Nc3c4ccccc4nc4ccccc34)cc2)n1` the growth inhibition (at 1.2 µM) was 13% (inactive), the growth inhibition (at 3.7 µM) was 1% (inactive) and the growth inhibition (at 11.0 µM) was 14% (inactive). For the same compound, the growth inhibition (at 33.0 µM) was 39% (inactive) and the growth inhibition (at 100.0 µM) was 60% (inactive).
With `O=c1[nH]c(=O)n(CCCO)cc1F` the growth inhibition (at 1.2 µM) was 3% (inactive), the growth inhibition (at 3.7 µM) was 8% (inactive) and the growth inhibition (at 11.0 µM) was 9% (inactive). The growth inhibition (at 33.0 µM) was 3% (inactive) and the growth inhibition (at 100.0 µM) was 7% (inactive).
With `CCOC(=O)C1=C(C)NC(C)=C(C(=O)OCC)C1c1ccc(Cl)cc1` the growth inhibition (at 1.2 µM) was -4% (inactive), the growth inhibition (at 3.7 µM) was -10% (inactive) and the growth inhibition (at 11.0 µM) was 49% (inactive). The growth inhibition (at 33.0 µM) was 83% (active) and the growth inhibition (at 100.0 µM) was 88% (active).
For `CCCCCCCCCCCCOC1C(COCCN2CCCC2)OC2OC(C)(C)OC21` (stereo not given), the growth inhibition (at 1.2 µM) was -5% (inactive), the growth inhibition (at 3.7 µM) was 23% (inactive) and the growth inhibition (at 11.0 µM) was 71% (active). For the same compound, the growth inhibition (at 33.0 µM) was 98% (active) and the growth inhibition (at 100.0 µM) was 98% (active).
For `Cc1ccccc1C1=C(CC(=O)O)c2ccccc2CC1C` (stereo not given), the growth inhibition (at 1.2 µM) was 10% (inactive), the growth inhibition (at 3.7 µM) was 15% (inactive) and the growth inhibition (at 11.0 µM) was 57% (inactive). For the same compound, the growth inhibition (at 33.0 µM) was 97% (active) and the growth inhibition (at 100.0 µM) was 98% (active).
With `CCCCCC/C(C)=N/Nc1ccc([N+](=O)[O-])cc1[N+](=O)[O-]` the growth inhibition (at 1.2 µM) was -11% (inactive), the growth inhibition (at 3.7 µM) was -10% (inactive) and the growth inhibition (at 11.0 µM) was -14% (inactive). The growth inhibition (at 33.0 µM) was -18% (inactive) and the growth inhibition (at 100.0 µM) was -19% (inactive).
With `c1ccc(N/N=C2\CC(c3ccccc3)Oc3ccccc32)cc1` (stereo not given) the growth inhibition (at 1.2 µM) was 0% (inactive), the growth inhibition (at 3.7 µM) was 1% (inactive) and the growth inhibition (at 11.0 µM) was 1% (inactive). The growth inhibition (at 33.0 µM) was 12% (inactive) and the growth inhibition (at 100.0 µM) was 17% (inactive).
